Hits are enriched below; roughly 18% of the tested compounds scored in any of these assays.
DT40 TDP1 no CPT = qHTS for Inhibitors of human tyrosyl-DNA phosphodiesterase 1 (TDP1): qHTS in cells in absence of CPT; Potency, µM (titrated, usually from 46.2 µM), hits mostly inhibitors; 15% of 420,000 active; DT40 Tdp1-/- hTDP1 cells, no CPT, ATP luminescence, 48 h; further: nearly all actives have a fitted effect of over 55% in size
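Readout: luminescence from CellTiter-Glo after 30 min in the dark at RT. Cells: DT40 Tdp1-/- with stable hTDP1, 400/well. Exposure: compounds alone, ≥48 hr, 37 °C.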
HepG2 viability = HepG2 cytotoxicity, counter-screen for TGF-b inhibitors; HepG2 CAGA-GFP viability, ATP luminescence, 18 h; Potency, µM (titrated, usually from 46.1 µM), actives largely listed as cytotoxic; 0.76% of 410,000 active; AID 588856
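CellTiter-Glo luminescence gave cytotoxicity after 18 hours at 37 degrees C. The cells were HepG2 CAGA-GFP in 1% FBS DMEM, stimulated with 500 pg/mL TGF-beta after compound addition. %Activity was normalised to no-cell wells (complete cell-killing) and DMSO (no toxicity), and curves were fitted and classified.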
TDP1 block = blocks human tyrosyl-DNA phosphodiesterase 1; AID 485290; Potency, µM (series often up to 130 µM), actives largely listed as inhibitors; recombinant TDP1, AlphaScreen DNA substrate cleavage; Q9NUW8; 0.28% of 350,000 active; further: nearly all actives have a fitted effect of over 40% in size
Target sequence (Q9NUW8 whole entry, looked up): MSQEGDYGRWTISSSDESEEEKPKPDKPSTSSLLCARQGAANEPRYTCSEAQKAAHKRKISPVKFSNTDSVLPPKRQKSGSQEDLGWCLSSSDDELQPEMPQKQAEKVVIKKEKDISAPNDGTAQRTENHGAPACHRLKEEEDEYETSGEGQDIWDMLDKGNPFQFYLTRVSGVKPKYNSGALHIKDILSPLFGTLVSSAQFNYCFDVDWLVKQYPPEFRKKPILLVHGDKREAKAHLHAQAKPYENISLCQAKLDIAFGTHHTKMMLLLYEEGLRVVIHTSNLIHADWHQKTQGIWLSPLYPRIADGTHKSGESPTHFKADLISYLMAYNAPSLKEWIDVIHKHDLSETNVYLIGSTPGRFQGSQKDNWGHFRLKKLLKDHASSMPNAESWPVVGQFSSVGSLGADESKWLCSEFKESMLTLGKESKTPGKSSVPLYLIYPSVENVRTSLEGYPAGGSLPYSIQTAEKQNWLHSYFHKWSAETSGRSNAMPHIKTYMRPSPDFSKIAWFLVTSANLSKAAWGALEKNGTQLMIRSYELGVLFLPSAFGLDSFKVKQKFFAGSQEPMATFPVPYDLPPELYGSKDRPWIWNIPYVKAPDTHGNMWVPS
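Recombinant E. coli-expressed Tdp1 (1 nM) preincubated with compound 15 min at RT, then 5'-biotin/3'-phosphotyrosine-FITC DNA substrate (15 nM) added for 5 min. AlphaScreen beads (10 ug/ml) added, 10 min RT; tyrosine-FITC cleavage read as signal loss.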
IL1B secr inh = inflammasome signaling inhibition, IL-1 beta readout. THP-1 LPS/ATP IL-1B secretion, AlphaLISA, 16 h; hits give low values. activity change, % at 57.5 µM. 4.7% of 360,000 active; in the data active means activity change below about -50%; inconclusive means mostly about -30% to -49%
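Secreted IL-1B measured by AlphaLISA bead assay after 16 h compound exposure of THP-1 cells; compounds (final up to 57.5 uM) added 1 h before LPS (250 ng/mL) and ATP (1.25 mM) stimulation; lower signal means less secretion.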
TDP1 cell CPT = DT40-hTDP1 cell growth loss with CPT; 12% of 420,000 active; AID 686979; Potency, µM (top dose mostly 46.2 µM), hits mostly inhibitors; chicken DT40 Tdp1-/-;hTDP1 cells + 20 nM CPT, ATP luminescence, 48 h; further: nearly all actives have a fitted effect of over 55% in size
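Chicken DT40 Tdp1-/- cells complemented with human TDP1, 400 cells/well, exposed to compounds plus 20 nM camptothecin for at least 48 h at 37 C; viability read as ATP content by CellTiter-Glo luminescence.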
TGFb inhibitor = TGF-b pathway inhibition. HepG2 CAGA-GFP TGF-b/SMAD3 reporter, GFP fluorescence, 18 h; TGF-beta stimulated, 500 pg/mL final. Potency, µM (doses to about 46.1 µM), usual class: inhibitors. 1.2% of 410,000 active. AID 588855; further: nearly all actives have a fitted effect of over 65% in size
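HEPG2 CAGA-GFP reporter cells (1000/well, DMEM with 1% FBS) received compounds, then recombinant TGF-beta at 500 pg/mL final for 18 hours at 37 degrees C. Per-cell GFP summed per well was normalised to unstimulated and stimulated DMSO controls before curve fitting.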
Large screens that a line does not name were inactive; ! = a repeat was not active. Unless noted, the call rests on the fitted dose curve; in most records, active means well fitted curve in the direction sought with a large enough effect; inconclusive means small, poorly fitted or top-dose-only effect, or another doubt; inactive means no such curve, though single readings can be large; an effect the other way counts as inactive or inconclusive.

COc1ccc(/C=C2\C(=O)N(Cc3ccc(F)cc3)CC(=O)N2Cc2ccccc2)cc1	DT40 TDP1 no CPT 26µM, TDP1 cell CPT 23µM
COc1cccc(Cn2c3ccc(NC(=O)CC(C)C(F)(F)F)cc3c(=O)n2C)c1 (stereo not given)	DT40 TDP1 no CPT inconclusive, TDP1 cell CPT inconclusive (no result: TDP1 block)
CCCN(C(=O)c1nn(-c2ccc(C)cc2)c(=O)c2c1c1ccccc1n2C)c1ccccc1C	DT40 TDP1 no CPT inconclusive, TDP1 cell CPT inconclusive (no result: IL1B secr inh)
Cc1ccn2c(NC(=O)C(C)(C)Oc3ccc(Cl)cc3)c(-c3cccs3)nc2c1	DT40 TDP1 no CPT 18µM, IL1B secr inh inconclusive, TDP1 cell CPT inconclusive, TGFb inhibitor inconclusive
C/C=C(\C)C(=O)N[C@@H](C)CN1C2=NC[C@H](C(C)C)N2C[C@H]1Cc1ccc(OC)cc1	none
O=C(NCc1ccccc1)c1ccc(CSc2ccccc2)o1	IL1B secr inh -91
O=S1(=O)CCOC[C@H](CC2CCCCC2)N1Cc1cccc(F)c1	DT40 TDP1 no CPT inconclusive, TDP1 cell CPT inconclusive (no result: TDP1 block)
c1ccc(Cc2nnc(N3CCCCC3)c3ccccc23)cc1	DT40 TDP1 no CPT inconclusive, IL1B secr inh -86
NNC(=O)c1cccc(O)c1	none
C=CCOc1cccc(CNc2cccc(C(=O)O)c2)c1	none
CC1C/C(=N\NC(=S)NC(C)C)CC(C)(C)C1 (stereo not given)	DT40 TDP1 no CPT 18µM, TDP1 cell CPT 10µM
Cc1ccc(-c2csc(N3CCN(CCCn4c(-c5ccncc5)nc5ccccc54)CC3)n2)cc1	DT40 TDP1 no CPT 3.66µM, TDP1 cell CPT 5.8µM, TGFb inhibitor 7.08µM (no result: TDP1 block)
COc1cccc(Nc2nc(N)c([N+](=O)[O-])c(N3CCOCC3)n2)c1	DT40 TDP1 no CPT 23µM, TDP1 cell CPT inconclusive (no result: TDP1 block)
OC1O[C@H](c2ccc3c(c2)OCO3)[C@H]2CO[C@H](c3ccc4c(c3)OCO4)[C@@H]12 (stereo not given in full)	DT40 TDP1 no CPT 21µM, TDP1 cell CPT inconclusive
O=C(NN1CCOCC1)c1ccc(Cl)cc1[N+](=O)[O-]	none
O=C(CCN1C(=O)/C(=C/c2ccc(F)cc2)SC1=S)N[C@@H](CO)Cc1ccccc1	DT40 TDP1 no CPT 21µM, IL1B secr inh -52, TDP1 cell CPT 16µM
CCOC1CCCc2oc(-c3ccsc3)c(-c3cnc(OC)nc3)c21 (stereo not given)	DT40 TDP1 no CPT 23µM, TDP1 cell CPT inconclusive (no result: HepG2 viability, TDP1 block, TGFb inhibitor)
CC(C)(C)OC(=O)N1CCC(c2c(C(=O)N3CCN(c4ccccc4F)CC3)cnn2C(C)(C)C)CC1	DT40 TDP1 no CPT inconclusive, TDP1 cell CPT 23µM (no result: IL1B secr inh)
COc1ccccc1NC(=O)c1ccc(C)c(S(=O)(=O)N2CCCCC2)c1	DT40 TDP1 no CPT 26µM, TDP1 cell CPT inconclusive
Cc1ccc(Cl)cc1-n1nnc(-c2nsc(NC(=O)c3ccccc3Cl)n2)c1C	DT40 TDP1 no CPT inconclusive, TDP1 cell CPT inconclusive (no result: IL1B secr inh)
O=C(Cc1cccs1)NC1CC(=O)N(c2cccc(F)c2)C1 (stereo not given)	none (no result: IL1B secr inh)
Cc1ccc(NC(=O)c2c3c(nc4ccccc24)CCC3)cc1	none
O=C(N/N=C/c1ccc(-c2ccccc2[N+](=O)[O-])o1)[C@H]1C[C@@H]1c1ccccc1	DT40 TDP1 no CPT inconclusive, TDP1 cell CPT 16µM
O=C(NCc1ccncc1)[C@@H]1CCCN1C(=O)[C@@H]1CCCN1C(=O)c1c(F)cccc1F	none (no result: HepG2 viability, TDP1 block, TGFb inhibitor)
Nc1nnnn1/N=C/c1ccc(F)cc1	none (no result: TDP1 block)
NC(=O)c1cccc(-c2ccnc3c2CC(C(=O)NCc2cccc(Cl)c2)O3)c1 (stereo not given)	DT40 TDP1 no CPT 15µM, TDP1 cell CPT 16µM (no result: TDP1 block)
Clc1ccc(NCn2cncn2)nc1	TDP1 cell CPT 23µM

Compound activity: PubChem, National Center for Advancing Translational Sciences (NCATS)
